Bioassay records: PubChem BioAssay, National Center for Advancing Translational Sciences (NCATS)
HSD17B inhib – qHTS Assay for Inhibitors of HSD17B4, hydroxysteroid (17-beta) dehydrogenase 4; 75,000 tested, 7.6% active; 3-hydroxyacyl-CoA dehydrogenase type-2 (Homo sapiens), Q99714; recombinant HSD17B10, NADH fluorescence kinetic; Potency, µM (top dose mostly 57.1 µM), actives largely listed as inhibitors; AID 893, 2007;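 further: the protocol describes HADH2 (HSD17B10) and not the HSD17B4 of the title; nearly all actives have a fitted effect of over 70% in size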
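His-tagged E. coli-expressed HADH2 at 20 nM in 100 mM Tris-HCl pH 9.0 with 0.01 % Tween-20, preincubated 15 min with compound at room temperature. Reaction with 1 mM NAD+ and 90 uM beta-hydroxybutyryl coenzyme A; NADH fluorescence (360/450 nm) read kinetically over 4 min, last minus first point.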
4-MU autofl – qHTS Assay for Spectroscopic Profiling in 4-MU Spectral Region; compound autofluorescence, 340/450 nm, 4-MU equivalents; hits give high values; max dye-equivalent concentration, M; 59,000 tested, 11% active; in the data active means max dye-equivalent concentration above about 10 nM; inconclusive means mostly about 1.1 nM to 9.6 nM
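Compounds in 100 mM Tris, pH 8.0, incubated 15 min at room temperature, then fluorescence read at 340 nm excitation/450 nm emission. Signal converted to 4-MU dye-equivalent concentration using an on-plate six-point 4-MU standard curve.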
GBA mod – Glucocerebrosidase; 48,000 tested, 1.1% active; AID 360, 2006; Potency, µM; purified enzyme, resorufin glucoside fluorescence (screen aimed at inhibitors), 20 min; Lysosomal acid glucosylceramidase (Homo sapiens), P04062; in the data active means potency below about 15 µM; inconclusive means mostly about 16 µM to 33 µM;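 further: the screen sought inhibitors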
Target sequence (P04062 whole entry, looked up): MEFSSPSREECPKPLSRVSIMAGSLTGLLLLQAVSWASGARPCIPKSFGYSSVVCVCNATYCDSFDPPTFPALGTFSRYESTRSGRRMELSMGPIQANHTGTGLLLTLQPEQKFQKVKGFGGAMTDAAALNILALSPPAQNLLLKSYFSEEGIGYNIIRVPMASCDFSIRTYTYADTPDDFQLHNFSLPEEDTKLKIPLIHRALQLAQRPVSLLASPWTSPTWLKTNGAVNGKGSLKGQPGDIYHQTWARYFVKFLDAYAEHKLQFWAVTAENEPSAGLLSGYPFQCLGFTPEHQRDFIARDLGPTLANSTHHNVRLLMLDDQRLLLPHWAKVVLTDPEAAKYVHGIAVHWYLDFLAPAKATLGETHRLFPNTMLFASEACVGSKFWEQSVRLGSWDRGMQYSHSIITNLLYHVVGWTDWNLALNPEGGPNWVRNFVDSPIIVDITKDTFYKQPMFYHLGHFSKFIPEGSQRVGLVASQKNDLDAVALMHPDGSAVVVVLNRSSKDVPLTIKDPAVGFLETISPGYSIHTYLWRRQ
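Normal human glucocerebrosidase (0.2 nM final) was assayed with resorufin β-D-glucopyranoside (30 uM final) in 50mM citric acid/KH2PO4, 10mM sodium taurocholate, 0.01% tween-20, pH 5.9. Compounds were titrated; fluorescence (Ex 548, Em 600) read after 20 min at RT.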
HADH2 inhib – qHTS Assay for Inhibitors of HADH2 (Hydroxyacyl-Coenzyme A Dehydrogenase, Type II); recombinant HADH2, NADH fluorescence, beta-hydroxybutyryl-CoA; Potency, µM (titrated, usually from 57.1 µM), usual class: inhibitors; 73,000 tested, 3.4% active; further: nearly all actives have a fitted effect of over 60% in size
Target sequence (Q99714 whole entry, looked up, one chain of several): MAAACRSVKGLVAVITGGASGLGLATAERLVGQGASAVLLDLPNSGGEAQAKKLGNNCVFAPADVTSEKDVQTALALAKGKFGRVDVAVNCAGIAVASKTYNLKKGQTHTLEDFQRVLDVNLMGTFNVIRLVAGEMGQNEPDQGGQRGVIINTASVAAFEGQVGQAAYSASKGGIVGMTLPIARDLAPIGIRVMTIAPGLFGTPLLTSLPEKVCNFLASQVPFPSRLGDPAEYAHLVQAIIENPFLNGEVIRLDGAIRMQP
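E. coli-expressed His-tagged HADH2 tested at 20 nM in alkaline Tris buffer (pH 9.0); oxidation of 90 uM beta-hydroxybutyryl-CoA with 1 mM NAD+ tracked fluorimetrically for 4 min.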
A350 autofl – qHTS Assay for Spectroscopic Profiling in A350 Spectral Region | Compound autofluorescence, 340/450 nm, Alexa 350 dye-equivalents; hits give high values | max dye-equivalent concentration, M | 59,000 tested, 11% active | AID 590, 2007; in the data active means max dye-equivalent concentration above about 10 nM; inconclusive means mostly about 1.1 nM to 9.6 nM
AID923 – qHTS Assay for Allosteric/Competitive Inhibitors of Caspase-1: Spectroscopic Profiling in AFC Spectral Region. compound fluorescence, AFC spectral region (405/520 nm). AID 923, 2007. 75,000 tested, 1.1% active. Potency, µM (titrated, usually from 57.5 µM), usual class: activators
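Titrations up to 57 uM read every 20 sec for 3 min (405/520 nm) with 50 nM caspase 1 and 5 uM Ac-WEHD-AFC, pH 7.5 HEPES buffer. Fluorescence-vs-time intercept gave baseline, scaled against on-plate AFC standard.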
Of the large screens only hits and unclear results are named; the others gave an inactive call; ! = a repeat was not active. Hits are enriched below; roughly 13% of the tested compounds scored in any of these assays. Unless noted, the call rests on the fitted dose curve; in most records, active means well fitted curve in the direction sought with a large enough effect; inconclusive means small, poorly fitted or top-dose-only effect, or another doubt; inactive means no such curve, though single readings can be large; an effect the other way counts as inactive or inconclusive.

O=C(NCc1ccco1)C(Cc1ccccc1)N1C(=O)c2ccccc2C1=O (centres undefined)	none (no result: 4-MU autofl, GBA mod, A350 autofl)
CC(=O)N[C@@H]1C(O)OC(CO)C(O)C1O (some centres undefined)	none (no result: 4-MU autofl, GBA mod, HADH2 inhib, A350 autofl)
CCOc1ccccc1Nc1nc2ccccc2n2cnnc12	HSD17B inhib 25.1µM (no result: 4-MU autofl, GBA mod, A350 autofl)
[N-]=[N+]=CC(=O)CNC(=O)[C@@H](Cc1ccccc1)N1C(=O)c2ccccc2C1=O	4-MU autofl 1.6e-08M, A350 autofl 2.2e-08M
COCCNC(=O)C1CCN(S(=O)(=O)c2ccccc2)CC1	none (no result: 4-MU autofl, GBA mod, A350 autofl)
COc1ccccc1NC(=O)c1cc(Sc2nncn2C)nc2ccccc12	none
CC1CCN(C(=O)c2ccc3c(c2)OCCO3)CC1	none
Cc1nnc2sc(-c3ccc(NC(=O)c4cccnc4)cc3)nn12	4-MU autofl 3.8e-08M, GBA mod inconclusive, A350 autofl 4.3e-08M
CC(=O)CC(=O)NC(=NC1CCCCC1)Nc1nc(C)cc(C)n1	4-MU autofl 1.1e-08M, A350 autofl 1.2e-08M
CCc1nc2c(sc3nc(N4CCOCC4)c4c(c32)CC(C)(C)OC4)c(=O)o1	A350 autofl inconclusive (no result: HSD17B inhib, GBA mod, HADH2 inhib, AID923)
COc1ccccc1N(CN1C(=O)c2ccccc2C1=O)C(=O)c1cccnc1	none
COC(=O)c1ccc(C(NC(=O)c2ccco2)[C@]2(C)C[C@H]2C2CCCCC2)cc1 (some centres undefined)	none (no result: 4-MU autofl, GBA mod, A350 autofl)
COc1ccc2[nH]c(=O)c(CN(C(=O)c3ccccn3)c3ccccc3)cc2c1	4-MU autofl 7.01e-08M, A350 autofl 8.99e-08M
CCCCNC(=O)c1ccc(Cc2nc3ccccc3[nH]2)cc1	none (no result: 4-MU autofl, GBA mod, A350 autofl)
COC(=O)NC(c1cccc(F)c1)C(C(C)=O)C(=O)OC (centres undefined)	none (no result: 4-MU autofl, GBA mod, A350 autofl)
Cn1c2ccccc2c2c(C(=O)NCCCN3CCCC3=O)cn(C3CCCCC3)c(=O)c21	HSD17B inhib 25µM, 4-MU autofl 4.1e-07M, HADH2 inhib 25µM, A350 autofl 3.6e-07M
CC(=O)C1=C(C)NC(SCC(=O)c2ccccc2)=C(C#N)C1CC(C)C (centres undefined)	HSD17B inhib inconclusive
COc1cccc(-c2cc(=O)c3ccc(OC)cc3o2)c1	HSD17B inhib 7.9µM (no result: 4-MU autofl, GBA mod, HADH2 inhib, A350 autofl)
Cc1nn(-c2ccccc2)c2nc(-c3ccco3)cc(C(=O)O)c12	HSD17B inhib 25µM, 4-MU autofl inconclusive, A350 autofl inconclusive
c1cncc(-c2nc(-c3ccc4c(c3)OCO4)cs2)c1	4-MU autofl inconclusive, A350 autofl inconclusive
N#CC1=C2SCN(Cc3ccccc3)CN2C(=O)CC1c1ccc2c(c1)OCO2 (centres undefined)	HSD17B inhib inconclusive, HADH2 inhib 2.5µM, A350 autofl inconclusive
Cc1ccccc1-c1nc(N2CCN(C)CC2)c2ccccc2n1	HSD17B inhib 20µM, 4-MU autofl inconclusive, A350 autofl inconclusive (no result: GBA mod)
CCOC(=O)c1oc2nc3c(cc2c1N)COC(C)(C)C3	HSD17B inhib 31.6µM, 4-MU autofl 4.84e-07M, A350 autofl 6.47e-07M
Cc1coc2c1C(=O)C(=O)c1c-2ccc2c1CCCC2(C)C	HSD17B inhib 25µM (no result: 4-MU autofl, GBA mod, HADH2 inhib, A350 autofl)
Cc1cc(N)n2ncc(-c3cccc(Br)c3)c2n1	HSD17B inhib 20µM (no result: 4-MU autofl, GBA mod, A350 autofl)
COc1ccccc1N/C(N)=N/c1nc(CSc2ccc(C)cc2)cc(=O)[nH]1	none (no result: GBA mod)
Cc1ccc(C(=O)C2=C(O)C(=O)N(CCCN(C)C)C23C(=O)N(C)c2ccccc23)o1 (centres undefined)	4-MU autofl 1.36e-08M, A350 autofl inconclusive
COc1ccc2[nH]c(=O)c(CN(C(=O)c3cccnc3)c3ccccc3OC)cc2c1	HSD17B inhib 25.1µM, 4-MU autofl 2.65e-07M, HADH2 inhib inconclusive, A350 autofl 3.49e-07M
Cc1ccc(Cl)cc1N1CCN(C(=O)c2cn(C)c(=O)c3c2c2ccccc2n3C)CC1	4-MU autofl 3.6e-08M, A350 autofl 3.4e-08M
COc1ccc(CCn2c(C)cc3c(c2=O)C(c2ccc4c(c2)OCO4)C(C#N)=C(N)O3)cc1OC (centres undefined)	4-MU autofl 2.84e-08M, A350 autofl 3.4e-08M (no result: HSD17B inhib, GBA mod, HADH2 inhib, AID923)
CCc1nnc2sc(-c3ccc(NC(=O)c4ccco4)cc3)nn12	4-MU autofl 3.8e-08M, A350 autofl 4.5e-08M
O=C(Nc1cccnc1)Nc1ccccc1Cl	GBA mod 15, A350 autofl inconclusive
CCN(CC)C(=O)c1c[nH]c2ccc(S(=O)(=O)Nc3cc(C)cc(C)c3)cc2c1=O	HSD17B inhib 32µM, 4-MU autofl 1.5e-08M, A350 autofl 1.4e-08M
Cc1cc(N)n2ncc(-c3ccccc3)c2n1	HSD17B inhib 25.1µM, 4-MU autofl inconclusive, A350 autofl 1.24e-08M (no result: GBA mod)
CC1CCN(c2ccc(C(=O)O)cc2N)CC1	HSD17B inhib 25µM
N[C@@H](CSCc1ccccc1)C(=O)O	none (no result: GBA mod)
O=C(Nc1cccnc1)Nc1ccc(Br)cc1Cl	none (no result: GBA mod)
O=C(c1ccc(=O)n(Cc2ccccc2)n1)N1CCN(C/C=C/c2ccccc2)CC1	HSD17B inhib inconclusive, 4-MU autofl 3.9e-08M, A350 autofl 3.7e-08M
CCSc1nc2cc(C(=O)OC)ccc2c(=O)n1CC	HSD17B inhib inconclusive, 4-MU autofl 1.4e-08M, A350 autofl 1.5e-08M (no result: GBA mod)
C/C(=C\c1ccc(C(=O)O)cc1)c1ccc2c(c1)C(C)(C)CCC2(C)C	HSD17B inhib 25.1µM, HADH2 inhib inconclusive (no result: GBA mod)
CCc1ccc(NC(=O)c2cccnc2)cc1	GBA mod inconclusive
O=C(OCCn1cncn1)c1cc2ccccc2oc1=O	HSD17B inhib 25µM, 4-MU autofl 3.2e-08M, HADH2 inhib inconclusive, A350 autofl 3.2e-08M
COC(=O)N1CCC2(CCCN(C(=O)Nc3ccccc3)C2)CC1	none (no result: GBA mod)
C[C@@]12CC[C@@H]3[C@@H](CC[C@H]4C[C@@H](O)CC[C@]43C)[C@H]1CC[C@@H]2c1cc(C(F)(F)F)n[nH]1	none (no result: GBA mod)
COc1cc(OC)nc(NC(=O)COC(=O)C2CCCCC2)n1	A350 autofl inconclusive
O=C(Nc1ccc2oc(-c3ccncc3)nc2c1)c1c(F)c(F)c(F)c(F)c1F	HSD17B inhib inconclusive, 4-MU autofl 4.08e-08M, HADH2 inhib inconclusive, A350 autofl 4.27e-08M
CC(C)n1c(SCC(=O)N2CCCc3ccccc32)nc2c1c(=O)n(C)c(=O)n2C	none
